Source: PubChem (National Center for Advancing Translational Sciences (NCATS))
Shown are actives, neighbours in structure and some others; about 8.7% of the full set was active somewhere.
HP1b chromo inh: blocks HP1-beta chromodomain binding to methylated histone tails. P83916. AlphaScreen HP1-beta / biotin-H3K9me3 peptide binding. Potency, µM (titrated, usually from 114 µM), hits mostly inhibitors. hit rate 0.56% among 390,000. AID 540317; also: nearly all actives have a fitted effect of over 70% in size
Target sequence (P83916 whole entry, looked up): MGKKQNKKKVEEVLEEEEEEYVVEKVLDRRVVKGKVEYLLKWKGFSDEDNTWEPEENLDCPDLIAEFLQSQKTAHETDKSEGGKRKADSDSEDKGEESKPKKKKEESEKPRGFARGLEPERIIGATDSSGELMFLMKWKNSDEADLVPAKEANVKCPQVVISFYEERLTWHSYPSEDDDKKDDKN
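AlphaScreen: HP1-beta (50 nM) preformed 30 min with biotin-H3(1-18)K9me3 peptide (50 nM) in PBS pH 7.4, 0.01% Tween-20. Compound added for 30 min at RT, then streptavidin donor/nickel chelate acceptor beads (10 ug/mL) for 30 min.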
JMJD2A Tudor: blocks the human JMJD2A Tudor domain | O75164 | AlphaScreen JMJD2A-Tudor / H3K4me3 peptide binding | Potency, µM (highest dose often 114 µM), hits mostly inhibitors | hit rate 4.4% among 390,000; also: nearly all actives have a fitted effect of over 50% in size
G9a inh: G9a (human) methyltransferase inhibition; Q96KQ7; G9a H3K9 monomethylation, AlphaScreen, 2 h; Potency, µM (series often up to 102 µM), actives largely listed as inhibitors; AID 504332; hit rate 8.8% among 350,000; also: nearly all actives have a fitted effect of over 75% in size
Target sequence (Q96KQ7 913-1193 limits assumed): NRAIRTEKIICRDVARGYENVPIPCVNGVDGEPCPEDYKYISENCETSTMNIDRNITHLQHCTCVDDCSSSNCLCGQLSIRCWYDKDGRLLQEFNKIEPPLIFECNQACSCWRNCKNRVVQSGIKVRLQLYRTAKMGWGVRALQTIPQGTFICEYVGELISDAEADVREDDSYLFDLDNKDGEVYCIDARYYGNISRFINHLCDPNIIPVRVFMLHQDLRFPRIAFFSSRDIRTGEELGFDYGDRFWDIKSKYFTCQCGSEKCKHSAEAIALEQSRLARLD
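Quantitative HTS format: methyltransferase activity on a biotin-tagged H3K9 peptide is measured by AlphaScreen, using a rabbit anti-monomethyl-H3K9 antibody with streptavidin donor and anti-IgG acceptor beads. Final levels are 20 nM enzyme, 500 nM peptide, 20 uM SAM; 2 h RT.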
Sfp inh: Sfp phosphopantetheinyl transferase inhibition. Q9F4F7. Biochemical Sfp PPTase activity, qHTS. Potency, µM, usual class: inhibitors. hit rate 3.5% among 310,000. AID 1490;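 also: the enzyme is Sfp with the accession as filed and its product quenches rhodamine fluorescence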
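After 15 min at room temperature with compound, 15 nM Sfp received 5 uM rhodamine-CoA plus 12.5 uM BHQ-2-ybbR (50 mM Hepes pH 7.6, 10 mM MgCl2). Rate came from the fluorescence difference over 30 min, ex 525/em 598 nm.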
BAZ2B block: inhibitors of human BAZ2B bromodomain; Potency, µM (highest dose often 114 µM), usual class: inhibitors; Q9UIF8; AlphaScreen BAZ2B-H3K14Ac peptide displacement; hit rate 4.4% among 360,000; also: nearly all actives have a fitted effect of over 60% in size
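AlphaScreen luminescence quantifies BAZ2B engagement of H3K14Ac peptide; the protein and biotinylated peptide are both at 50 nM final, buffer PBS pH 7.4 with 0.01% Tween-20, all steps at room temperature.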
ALOX12 inh: ALOX12 (human) lipoxygenase inhibition | P18054 | purified 12hLO, xylenol orange hydroperoxide absorbance | Potency, µM (highest dose often 108 µM), most hits filed as inhibitors | hit rate 1.1% among 580,000
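Purified human 12hLO (150 nM final) in 25 mM Hepes, 0.01% Triton X-100, pH 7.0 was preincubated 15 min at room temperature with compound. Then 40 uM arachidonic acid was added, 30 min. Hydroperoxide was read by Fe-XO absorbance ratio 573/405 nm.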
Hits are given with their value; [ ] = another dose, or the depositor's remark. Calls follow the shape of the dose curve; as a rule, active = well fitted curve in the direction sought with a large enough effect; inconclusive = small, poorly fitted or top-dose-only effect, or another doubt; inactive = no such curve, though single readings can be large; an effect the other way counts as inactive or inconclusive.

What do the screens show for `C/C(=N/NC(=O)CNC(=O)/C=C/c1ccco1)c1ccc(Cl)cc1`?
HP1b chromo inh: inactive; JMJD2A Tudor: inactive; G9a inh: inactive; Sfp inh: inconclusive; BAZ2B block: 56µM; ALOX12 inh: inactive

How did CC(=O)Nc1sc2c(c1C(c1ccc(Cl)cc1)N1CCOCC1)CCCC2 (stereo not drawn) do in these assays?
HP1b chromo inh: inconclusive; JMJD2A Tudor: inconclusive; G9a inh: 45µM; Sfp inh: inactive; BAZ2B block: inconclusive; ALOX12 inh: inconclusive

Results for CCOC(=O)c1ccc(NC(=O)c2nsc3ccccc23)cc1 ?
HP1b chromo inh: inactive; JMJD2A Tudor: inactive; G9a inh: 3.16µM; BAZ2B block: inactive; ALOX12 inh: 44.7µM

What do the screens show for `Cc1cc(C)c(OCC(=O)Nc2ccc(S(=O)(=O)N3CCCC3)cc2)c(C)c1`?
HP1b chromo inh: inactive; JMJD2A Tudor: inactive; G9a inh: 50µM; BAZ2B block: inactive; ALOX12 inh: inconclusive

Results for O=C(CN1CCCCC1)N1CCCC(N2CCN(Cc3ccc4c(c3)OCO4)CC2)C1 (stereo not drawn) ?
ALOX12 inh: inactive

How did CCN1/C(=C/c2ccc3cc(C)ccc3[n+]2C)Sc2ccc3sccc3c21 do in these assays?
HP1b chromo inh: inactive; JMJD2A Tudor: 14µM; G9a inh: 16µM; Sfp inh: inactive; BAZ2B block: 45µM; ALOX12 inh: 45µM

Results for Cc1cc(=O)[nH]c(=S)n1-c1ccccc1 ?
HP1b chromo inh: inactive; JMJD2A Tudor: inconclusive; G9a inh: inconclusive; Sfp inh: inactive; BAZ2B block: inactive; ALOX12 inh: inconclusive

What do the screens show for `CCOc1cc(CN2CCCCCC2c2cccc(F)c2)ccc1OCC(N)=O` (stereo not drawn)?
ALOX12 inh: inactive

Results for O=C(NCCNC1CCC(c2ccccc2)CC1)c1cccs1 (stereo not drawn) ?
HP1b chromo inh: inconclusive; JMJD2A Tudor: 2.24µM; G9a inh: 28.2µM; Sfp inh: inactive; BAZ2B block: 50.1µM; ALOX12 inh: inconclusive

Results for S=c1[nH]nc(-c2cc(-c3ccccn3)nc3ccccc23)o1 ?
HP1b chromo inh: inactive; JMJD2A Tudor: inactive; G9a inh: inconclusive; Sfp inh: inactive; BAZ2B block: inactive; ALOX12 inh: inactive

How did Cc1cc(C)c2nc(NC(=O)C3CC(=O)N(Cc4ccco4)C3)sc2c1 (stereo not drawn) do in these assays?
HP1b chromo inh: inconclusive; JMJD2A Tudor: inconclusive; G9a inh: inactive; Sfp inh: inactive; BAZ2B block: 39.8µM; ALOX12 inh: inconclusive

Results for Cc1sc2ncnc(Sc3ccccc3C(=O)Nc3ccccc3Cl)c2c1C ?
HP1b chromo inh: inactive; JMJD2A Tudor: inactive; G9a inh: 3.5µM; Sfp inh: inconclusive; BAZ2B block: inactive; ALOX12 inh: inconclusive

Results for COc1ccc(C[C@H](NC(=O)C2=C[C@@H](NC(=O)c3ccc(OC)cc3)[C@@H](O)[C@H](O)C2)C(N)=O)cc1 ?
ALOX12 inh: inactive

How did O=c1[nH]c(-c2ccccc2)cs1 do in these assays?
HP1b chromo inh: inactive; JMJD2A Tudor: inactive; G9a inh: inactive; Sfp inh: inactive; BAZ2B block: inactive; ALOX12 inh: inactive

Results for Cn1c(=O)c2c(-c3ccc(Cl)cc3)n(Cc3ccc(Cl)cc3)cc2n(C)c1=O ?
HP1b chromo inh: inactive; JMJD2A Tudor: inactive; G9a inh: inactive; BAZ2B block: inactive; ALOX12 inh: inconclusive

What do the screens show for `COc1ccc(NC(=O)NC2CCN(c3nc(C)cc(C)n3)CC2)cc1`?
ALOX12 inh: inactive

What do the screens show for `Cn1cc([C@@H]2C[C@H]3CN(Cc4cccc(Cl)c4)C(=O)[C@]34CCCN24)c2ccccc21`?
HP1b chromo inh: inactive; JMJD2A Tudor: inactive; G9a inh: 50µM; Sfp inh: inactive; BAZ2B block: inactive; ALOX12 inh: inactive

What do the screens show for `Cc1cc2c(cc1CNC1CC(C)(C)Cc3nc(C(C)(C)C)ncc31)OCO2` (stereo not drawn)?
ALOX12 inh: inactive

Results for COc1cccc(CNS(=O)(=O)c2ccc3[nH]c4c(c3c2)CCCCC4)c1 ?
HP1b chromo inh: inconclusive; JMJD2A Tudor: inconclusive; G9a inh: inconclusive; BAZ2B block: inactive; ALOX12 inh: inconclusive

How did O=C1CC(N2CCC(Cc3ccccc3)CC2)C(=O)N1CCc1ccccc1 (stereo not drawn) do in these assays?
HP1b chromo inh: inactive; JMJD2A Tudor: inactive; G9a inh: 50.1µM; Sfp inh: 56.2µM; BAZ2B block: inactive; ALOX12 inh: inactive

What do the screens show for `Cc1ccc(OCCN(C)C)c([N+](=O)[O-])c1`?
HP1b chromo inh: inconclusive; JMJD2A Tudor: 8.91µM; G9a inh: inconclusive; Sfp inh: inactive; BAZ2B block: inconclusive; ALOX12 inh: inactive

How did Cc1nnc(NC(=O)c2ccco2)s1 do in these assays?
HP1b chromo inh: inactive; JMJD2A Tudor: inactive; G9a inh: inactive; Sfp inh: inactive; BAZ2B block: inactive; ALOX12 inh: inactive

How did COc1ccc(C(=O)/C(C#N)=N/Nc2ccc([N+](=O)[O-])cc2)cc1 do in these assays?
HP1b chromo inh: inconclusive; JMJD2A Tudor: 7.9µM; G9a inh: 2µM; Sfp inh: inactive; BAZ2B block: 7.1µM; ALOX12 inh: inconclusive

Results for CC(=O)O[C@@H]1CC2C(C)(C)C(=O)C=C[C@]2(C)C2CC[C@]3(C)C(=CC[C@H]3C3CO[C@@H](C(C)(C)O)[C@H](O)C3)[C@@]21C (stereo partly drawn) ?
Sfp inh: 89µM; ALOX12 inh: inactive

What do the screens show for `O=C(Nc1nnc(Cc2ccc([N+](=O)[O-])cc2)s1)c1ccc2c(c1)OCO2`?
HP1b chromo inh: inactive; JMJD2A Tudor: inactive; G9a inh: inactive[12.7 µM]; Sfp inh: inactive; BAZ2B block: inactive; ALOX12 inh: inactive

Results for C/C(=N\Nc1ncc(Cl)cc1Cl)c1ccc2c(c1)OCO2 ?
HP1b chromo inh: inactive; JMJD2A Tudor: inactive; G9a inh: inactive; Sfp inh: 79µM; BAZ2B block: inactive; ALOX12 inh: inactive
